According to PubChem BioAssay (EPA / NIEHS):
Records with an inconclusive call do not appear. Calls of active or inactive are those of the source. The calls were made as follows, unless noted: active = hit-call score of the fitted dose curve at least 0.9, where 1 is the maximum; inactive = score below 0.9.

How the values were obtained:
[1] = read-out: Interleukin-8 (IL8), CXCL8 (gene 3576); assay: BSK_3C_IL8: BioMAP Diversity Plus: 3C Assay for Interleukin-8 (IL8) Biomarker Activity (AID 2283020); conditions: primary human endothelial cells (HUVEC); actives raise or lower the signal
How it was run: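 IL-8 was measured by ELISA in HUVEC cultures 24 h after chemical dosing, with gain or loss of signal fitted relative to DMSO. Parallel SRB total-protein staining tracked overt cytotoxicity.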

[2] = read-out: Monokine induced gamma interferon (MIG), CXCL9 (gene 4283); assay: BSK_3C_MIG: BioMAP Diversity Plus: 3C Assay for Monokine induced gamma interferon (MIG) Biomarker Activity (AID 2283021); conditions: primary human endothelial cells (HUVEC); actives raise or lower the signal;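 as to AC50: MIG protein level measured by immunoassay in the treated endothelial cultures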
How it was run: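 ELISA measurement of MIG in human umbilical vein endothelial cells 24 h after treatment. Cytotoxicity tracked by SRB staining in parallel cultures; gain or loss of signal fitted relative to DMSO.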

[3] = target: human Vitamin D Receptor (VDR), VDR (gene 7421) (UniProt P11473); assay: ATG_VDR_TRANS: Attagene TRANS-FACTORIAL HepG2 Assay for human Vitamin D Receptor (VDR) (AID 2283022; active = hit-call score of the fitted dose curve at least 0.9, where 1 is the maximum)
How it was run: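 HepG2 cells were transiently transfected with multiple GAL4-UAS reporter units, so signal reflects exogenous chimeric receptor-Gal4 activity. After 24 h compound exposure, reporter mRNA was measured by RT-PCR, fluorescent labelling and capillary electrophoresis, fitted for gain of signal versus DMSO.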

[4] = read-out: Matrix Metallopeptidase 1 (MMP1), MMP1 (gene 4312); assay: BSK_BE3C_MMP1: BioMAP Diversity Plus: BE3C Assay for Matrix Metallopeptidase 1 (MMP1) Biomarker Activity (AID 2283024); conditions: primary human bronchial epithelial cells; actives raise or lower the signal
How it was run: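 ELISA measurement of MMP-1 after 24 h compound exposure of primary human bronchial epithelial cells. Changes in either direction fitted relative to DMSO; parallel SRB staining checked overt cytotoxicity.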

[5] = BSK_3C_Vis: BioMAP Diversity Plus: 3C Assay for Morphology Visualization (AID 2283025); conditions: primary human endothelial cells (HUVEC);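 also: fitted both ways so gain or loss versus DMSO counts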;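 as to AC50: light microscopy image of cell morphology used as background control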
How it was run: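 Light-microscopy visualization of HUVEC cultures at 24 h post-treatment, with DMSO as baseline for bidirectional fitting.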

[6] = read-out: Pselectin, SELP (gene 6403); assay: BSK_4H_Pselectin: BioMAP Diversity Plus: 4H Assay for Pselectin Biomarker Activity (AID 2283026); conditions: primary human endothelial cells (HUVEC); actives raise or lower the signal
How it was run: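 ELISA of surface P-selectin on HUVEC, 24 h after dosing, with parallel SRB staining (0.1% after 10% TCA fixation, 560 nm) for overt cytotoxicity. Activity fitted in both directions relative to DMSO.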

[7] = BSK_4H_SRB: Viability Assessment in the BioMAP Diversity Plus: 4H Assay (AID 2283027); conditions: primary human endothelial cells (HUVEC);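 also: cells exposed to compound for 24 h before staining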;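 as to AC50: curves fitted both ways versus DMSO so AC50 may be loss or gain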
How it was run: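 Cytotoxicity readout: sulforhodamine B (0.1%) staining of total protein after 10% TCA fixation, measured at 560 nm in human umbilical vein endothelium at 24 h. DMSO set the baseline; fitting was bidirectional.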

[8] = BSK_BE3C_SRB: Viability Assessment in the BioMAP Diversity Plus: BE3C Assay (AID 2283028); conditions: primary human bronchial epithelial cells;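 as to AC50: fitted both ways so AC50 may mark signal gain or loss versus DMSO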
How it was run: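 Human primary bronchial epithelial cells were exposed to test chemicals for 24 h. Total protein in parallel cultures was then measured by staining with 0.1% sulforhodamine B after 10% TCA fixation, with absorbance read at 560 nm. Activity was fitted bidirectionally against DMSO.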

[9] = read-out: Thrombomodulin, THBD (gene 7056); assay: BSK_3C_Thrombomodulin: BioMAP Diversity Plus: 3C Assay for Thrombomodulin Biomarker Activity (AID 2283029); conditions: primary human endothelial cells (HUVEC); actives raise or lower the signal
How it was run: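 ELISA measurement of thrombomodulin on HUVEC surface 24 h after chemical dosing; activity fitted in both directions relative to DMSO vehicle.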

[10] = read-out: Urokinase-type plasminogen activator receptor (uPAR), PLAUR (gene 5329); assay: BSK_4H_uPAR: BioMAP Diversity Plus: 4H Assay for Urokinase-type plasminogen activator receptor (uPAR) Biomarker Activity (AID 2283030); conditions: primary human endothelial cells (HUVEC); actives raise or lower the signal
How it was run: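 Primary human umbilical vein endothelial cells were exposed to chemical for 24 h before cell-surface uPAR was quantified by ELISA. Activity was fitted bidirectionally against the DMSO negative control baseline.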

[11] = read-out: Vascular endothelial growth factor receptor 2 (Homo sapiens) (UniProt P35968); assay: BSK_4H_VEGFRII: BioMAP Diversity Plus: 4H Assay for Vascular endothelial growth factor receptor 2 (VEGFR2) Biomarker Activity (AID 2283031); conditions: primary human endothelial cells (HUVEC); actives raise or lower the signal;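 as to AC50: cell-surface VEGFR2 protein level quantified by ELISA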
How it was run: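 Primary human umbilical vein endothelial cells in the BioMAP 4H system were dosed with test chemical, and 24 h later VEGFRII was measured by ELISA. Activity was fitted bidirectionally against DMSO as negative control and baseline.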

[12] = read-out: Human Leukocyte Antigen - DR isotype (HLADR), HLA-DRA (gene 3122); assay: BSK_BE3C_HLADR: BioMAP Diversity Plus: BE3C Assay for Human Leukocyte Antigen - DR isotype (HLADR) Biomarker Activity (AID 2283032); conditions: primary human bronchial epithelial cells; actives raise or lower the signal
How it was run: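 Cell-surface HLA-DR ELISA readout at 24 h after dosing in the BE3C primary human lung bronchial epithelial system; gain or loss of signal against DMSO, with parallel sulforhodamine B staining of total protein for overt cytotoxicity.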

[13] = read-out: Vascular cell adhesion molecule 1 (VCAM1), VCAM1 (gene 7412); assay: BSK_4H_VCAM1: BioMAP Diversity Plus: 4H Assay for Vascular cell adhesion molecule 1 (VCAM1) Biomarker Activity (AID 2283033); conditions: primary human endothelial cells (HUVEC); actives raise or lower the signal
How it was run: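 VCAM-1 ELISA read 24 h after chemical dosing of HUVEC in the BioMAP 4H system, with gain or loss of signal fitted relative to DMSO. Parallel SRB staining (560 nm) checked overt cytotoxicity.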

[14] = read-out: Interferon-gamma inducible Protein 10 (IP10), CXCL10 (gene 3627); assay: BSK_BE3C_IP10: BioMAP Diversity Plus: BE3C Assay for Interferon-gamma inducible Protein 10 (IP10) Biomarker Activity (AID 2283034); conditions: primary human bronchial epithelial cells; actives raise or lower the signal
How it was run: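 IP-10 quantified by ELISA in human primary bronchial epithelial cell cultures at 24 hours post-dosing. Gain or loss of signal fitted relative to DMSO; parallel SRB staining assessed overt cytotoxicity.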

[15] = read-out: Transforming growth factor beta 1 (TGFb1), TGFB1 (gene 7040); assay: BSK_BE3C_TGFb1: BioMAP Diversity Plus: BE3C Assay for Transforming growth factor beta 1 (TGFb1) Biomarker Activity (AID 2283036); conditions: primary human bronchial epithelial cells; actives raise or lower the signal
How it was run: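 ELISA readout of TGF-b1 from human lung bronchial epithelial primary cells, taken 24 h post-treatment. Gain or loss of signal fitted relative to DMSO baseline, with parallel SRB staining for overt cytotoxicity.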

[16] = read-out: Plasminogen activator inhibitor-1 (PAI1), SERPINE1 (gene 5054); assay: BSK_BE3C_PAI1: BioMAP Diversity Plus: BE3C Assay for Plasminogen activator inhibitor-1 (PAI1) Biomarker Activity (AID 2283037); conditions: primary human bronchial epithelial cells; actives raise or lower the signal
How it was run: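 PAI-1 was measured by ELISA in human primary bronchial epithelial cultures 24 h after chemical dosing, with cytotoxicity checked by SRB total-protein staining in parallel cultures. Activity was fitted in both directions relative to DMSO.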

[17] = read-out: urokinase plasminogen activator (uPA), PLAU (gene 5328); assay: BSK_BE3C_uPA: BioMAP Diversity Plus: BE3C Assay for urokinase plasminogen activator (uPA) Biomarker Activity (AID 2283038); conditions: primary human bronchial epithelial cells; actives raise or lower the signal
How it was run: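 Human primary bronchial epithelial cells were exposed to chemical for 24 h, then uPA levels were measured by ELISA. Responses were fitted bidirectionally against DMSO as negative control and baseline. Parallel SRB staining of total protein gauged overt cytotoxicity.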

[18] = read-out: Urokinase-type plasminogen activator receptor (uPAR), PLAUR (gene 5329); assay: BSK_BE3C_uPAR: BioMAP Diversity Plus: BE3C Assay for Urokinase-type plasminogen activator receptor (uPAR) Biomarker Activity (AID 2283039); conditions: primary human bronchial epithelial cells; actives raise or lower the signal
How it was run: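 uPAR levels were measured by ELISA after 24 h compound treatment of primary human bronchial epithelial cells, fitted in both directions relative to DMSO. Parallel SRB staining served as the cytotoxicity read-out.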

[19] = BSK_3C_SRB: Viability Assessment in the BioMAP Diversity Plus: 3C Assay (AID 2283023); conditions: primary human endothelial cells (HUVEC);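 also: fitted both ways against DMSO so a hit may be signal rise or drop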
How it was run: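 Primary human umbilical vein endothelial cells in the 3C system were read 24 h after compound dosing. Total protein was stained with 0.1% sulforhodamine B after 10% TCA fixation and read at 560 nm, with bidirectional fitting against DMSO as baseline.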

Measured: AC50

Chain of human Vitamin D Receptor (VDR), VDR (gene 7421) (P11473 whole entry, looked up, the tested form may be a part): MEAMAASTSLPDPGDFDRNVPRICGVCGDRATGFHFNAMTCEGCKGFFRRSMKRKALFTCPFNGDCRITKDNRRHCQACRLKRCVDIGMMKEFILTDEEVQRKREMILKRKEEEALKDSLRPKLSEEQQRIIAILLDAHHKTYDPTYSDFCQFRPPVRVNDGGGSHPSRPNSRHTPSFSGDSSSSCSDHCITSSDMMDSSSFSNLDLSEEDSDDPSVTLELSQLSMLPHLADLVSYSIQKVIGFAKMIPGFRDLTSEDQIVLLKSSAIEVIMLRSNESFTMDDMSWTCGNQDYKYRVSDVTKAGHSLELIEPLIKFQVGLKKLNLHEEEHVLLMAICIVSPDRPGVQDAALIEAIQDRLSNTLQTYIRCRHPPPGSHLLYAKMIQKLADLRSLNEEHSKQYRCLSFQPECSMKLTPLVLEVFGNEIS

Clc1ccccc1-c1nnc(-c2ccccc2Cl)nn1
active: [15] 32.5 µM
not listed: [19]
inactive: all other assays above

O=C1c2ccccc2C(=O)N1SC(Cl)(Cl)Cl
active: [4] 34.9 µM | [8] 31.8 µM | [12] 30.6 µM | [14] 35 µM | [15] 31.6 µM | [16] 20 µM | [17] 28.7 µM | [18] 34.7 µM
not listed: [19]
inactive: all other assays above

O=S1OCC2C(CO1)C1(Cl)C(Cl)=C(Cl)C2(Cl)C1(Cl)Cl (stereo unspecified)
active: [1] 32.7 µM | [2] 36 µM | [19] 20 µM | [4] 36.6 µM | [5] 16.3 µM | [6] 27.3 µM | [7] 27.7 µM | [10] 30.5 µM | [11] 34.8 µM | [12] 26.6 µM | [13] 36.5 µM | [14] 17.8 µM | [15] 39.1 µM | [16] 28.8 µM | [17] 30.3 µM | [18] 30.7 µM
inactive: [3] | [9]

CC[C@H](C)[C@H]1O[C@]2(C=C[C@@H]1C)C[C@@H]1C[C@@H](C/C=C(\C)[C@@H](O[C@H]3C[C@H](OC)[C@@H](O[C@H]4C[C@H](OC)[C@@H](O)[C@H](C)O4)[C@H](C)O3)[C@@H](C)/C=C/C=C3\CO[C@@H]4[C@H](O)C(C)=C[C@@H](C(=O)O1)[C@]34O)O2 (tested in a mixture with another compound)
inactive: [3]
active: [1] 6.07 µM | [2] 12.1 µM | [4] 11.1 µM | [5] 3.78 µM | [6] 5.3 µM | [7] 8.22 µM | [8] 4.65 µM | [9] 2.13 µM | [10] 8.93 µM | [11] 5.27 µM | [12] 5.87 µM | [13] 11.6 µM | [14] 5.96 µM | [15] 20 µM | [16] 5.51 µM | [17] 5.41 µM | [18] 6.13 µM

COC(=O)c1ccccc1CS(=O)(=O)NC(=O)Nc1nc(OC)cc(OC)n1
not listed: [8] | [19]
inactive: all other assays above

O=C(O)CCCOc1ccc(Cl)cc1Cl
not listed: [8] | [19]
inactive: all other assays above
